TDP1 block = blocks human tyrosyl-DNA phosphodiesterase 1; Potency, µM (titrated, usually from 130 µM), usual class: inhibitors; recombinant TDP1, AlphaScreen DNA substrate cleavage; AID 485290; 0.28% of 350,000 active; further: nearly all actives have a fitted effect of over 40% in size
Target sequence (Q9NUW8 whole entry, looked up): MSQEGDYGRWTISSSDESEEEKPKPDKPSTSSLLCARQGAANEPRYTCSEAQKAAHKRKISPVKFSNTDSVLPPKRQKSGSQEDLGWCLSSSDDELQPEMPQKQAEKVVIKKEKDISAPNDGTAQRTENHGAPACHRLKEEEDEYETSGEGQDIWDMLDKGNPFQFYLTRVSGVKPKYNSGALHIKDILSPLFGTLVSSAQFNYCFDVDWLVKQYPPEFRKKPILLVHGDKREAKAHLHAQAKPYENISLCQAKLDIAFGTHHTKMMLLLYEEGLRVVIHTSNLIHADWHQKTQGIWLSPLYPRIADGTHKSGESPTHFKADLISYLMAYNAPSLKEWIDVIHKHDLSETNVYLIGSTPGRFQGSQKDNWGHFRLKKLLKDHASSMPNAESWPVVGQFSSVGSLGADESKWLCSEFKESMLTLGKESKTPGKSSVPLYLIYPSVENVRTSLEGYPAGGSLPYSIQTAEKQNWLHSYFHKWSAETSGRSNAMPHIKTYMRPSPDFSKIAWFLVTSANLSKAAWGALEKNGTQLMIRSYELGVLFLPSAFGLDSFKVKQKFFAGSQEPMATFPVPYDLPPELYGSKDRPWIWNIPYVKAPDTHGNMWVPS
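Compounds were preincubated with Tdp1 (1 nM final) for 15 min at room temperature before substrate (15 nM final) started a 5 min reaction; beads (10 ug/ml final) were then added for 10 min before AlphaScreen detection.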
TDP1 cell noCPT = qHTS for Inhibitors of human tyrosyl-DNA phosphodiesterase 1 (TDP1): qHTS in cells in absence of CPT | DT40 Tdp1-/- hTDP1 cells, no CPT, ATP luminescence, 48 h | 15% of 420,000 active | AID 686978, 2013 | Potency, µM (titrated, usually from 46.2 µM), actives largely listed as inhibitors; further: nearly all actives have a fitted effect of over 55% in size
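A cellular qHTS used chicken DT40 cells lacking endogenous Tdp1 but carrying stably transfected human TDP1. Compounds were applied without camptothecin, and cell growth kinetics were judged by ATP-dependent luminescence after ≥48 hr.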
TGFb SMAD3 inh = blocks TGF-b signaling; HepG2 CAGA-GFP TGF-b/SMAD3 reporter, GFP fluorescence, 18 h; TGF-beta stimulated, 500 pg/mL final; Potency, µM (highest dose often 46.1 µM), actives largely listed as inhibitors; 1.2% of 410,000 active; further: nearly all actives have a fitted effect of over 65% in size
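Inhibition was scored as loss of TGF-beta-induced (500 pg/mL final, 18 hours, 37 degrees C) GFP in HEPG2 cells carrying a CAGA-GFP reporter, in DMEM with 1% FBS. Well GFP was summed per cell; Activity was normalised to unstimulated and stimulated DMSO wells, then concentration-response fitting.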
HepG2 tox = counter-screen for TGF-b inhibitors: cytotoxicity in HepG2 cells; HepG2 CAGA-GFP viability, ATP luminescence, 18 h; Potency, µM (titrated, usually from 46.1 µM), most hits filed as cytotoxic; 0.76% of 410,000 active
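HepG2 CAGA-GFP cells (1000/well, DMEM with 1% FBS) received compound, then TGF-beta at 500 pg/mL final, and were incubated 18 hours at 37 degrees C. Viability was read by CellTiter-Glo luminescence. Media-only wells were set as complete cell-killing and DMSO as no toxicity.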
IL1B secr inh = blocks inflammasome-driven IL-1 beta release. THP-1 LPS/ATP IL-1B secretion, AlphaLISA, 16 h; hits give low values. activity change, % at 57.5 µM. 4.7% of 360,000 active; in the data active means activity change below about -50%; inconclusive means mostly about -30% to -49%
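THP-1 cells pretreated 1 hr with compounds (up to 57.5 uM final), then stimulated with LPS (250 ng/mL final) plus ATP (1.25 mM final); secreted IL-1B measured by AlphaLISA after 16 hr, decreased signal indicating inhibition.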
TDP1 cell CPT = DT40-hTDP1 cell growth loss with CPT | chicken DT40 Tdp1-/-;hTDP1 cells + 20 nM CPT, ATP luminescence, 48 h | Potency, µM (doses to about 46.2 µM), hits mostly inhibitors | 12% of 420,000 active | AID 686979; further: nearly all actives have a fitted effect of over 55% in size
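Chicken DT40 Tdp1-/- cells stably complemented with human TDP1 were seeded at 400 cells/well in medium containing 20 nM camptothecin, exposed to pin-transferred compounds, and grown at 37 °C for at least 48 hr. Viability was read as ATP luminescence.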
Hits are given with their value; i = inactive; ? = inconclusive; nt = no result shown; [ ] = remark or other dose. An excerpt weighted towards active compounds, which were near 19% of everything screened. Unless noted, the call rests on the fitted dose curve; in most records, active means well fitted curve in the direction sought with a large enough effect; inconclusive means small, poorly fitted or top-dose-only effect, or another doubt; inactive means no such curve, though single readings can be large; an effect the other way counts as inactive or inconclusive.

SMILES | TDP1 block | TDP1 cell noCPT | TGFb SMAD3 inh | HepG2 tox | IL1B secr inh | TDP1 cell CPT
Cc1ccccc1C(=O)Oc1cc(-c2ccc3c(c2)OCO3)cc(=O)c2c(C)oc(C)c12 | i | ? | i | i | nt | ?
CCOc1ccc(C2C(=O)N(C3CCCCCC3)CC(=O)N2Cc2ccc(F)cc2)cc1OC (stereo not given) | i | ? | i | i | nt | ?
CCCCNc1c(C(=O)OCC)c(C)nc2c1cnn2CC | i | 21µM | i | i | i | 13µM
O=C(NCc1ccccc1)c1ccc2c(c1)N(Cc1ccc(F)cc1)CCS2 | i | 18µM | i | i | nt | ?
COc1cc2ncc(C(=O)c3ccc(C)cc3)c(N3CCCCC3)c2cc1OC | i | 12µM | ? | i | nt | 12µM
COc1ccc(C(C)(O)c2nc(-c3ccccc3C)cs2)cc1 (stereo not given) | nt | 5.8µM | ? | i | i | 6.5µM
CCOc1ccc(C(=O)NCC(=O)Nc2ncccc2C)cc1OCC | nt | i | i | i | i | i
CCOc1cc(C2CC(=O)Nc3nc(SCc4ccccc4)[nH]c(=O)c32)ccc1O (stereo not given) | i | ? | i | i | nt | ?
Nc1c(NCc2ccccc2)c(=O)[nH]c(=O)n1Cc1ccccc1 | i | 18.4µM | i | i | i | ?
Cc1cccc(NC(=O)COc2coc(CN3CCN(c4ccccc4)CC3)cc2=O)c1 | i | 18µM | i | i | i | 21µM
CCOc1ccc(NC(=O)CC2Nc3ccccc3NC2=O)cc1 (stereo not given) | i | i | i | i | i | i
CCc1ccc(NC(=O)Cn2c(=O)n(CCCCC(=O)NCCc3ccc(Cl)cc3)c(=O)c3ccccc32)cc1 | i | ? | i | i | nt | ?
Cc1ccc(NC(=S)N(CCCN2CCC(C)CC2)Cc2ccco2)cc1C | i | ? | i | i | -78.5 | ?
COc1ccc(-c2cc(C)no2)cc1S(=O)(=O)N1CCOc2ccc(Cl)cc21 | i | ? | i | i | i | ?
COC(=O)c1[nH]c2ccc(Br)cc2c1NC(=O)CN1CCN(C2CCCCC2)CC1 | i | 20.6µM | ? | i | -99.6 | 25.9µM
CCS(=O)(=O)CCSc1nc2ccccc2o1 | i | i | i | i | i | i
C=CCNC(=O)c1c(N)n(-c2ccc3c(c2)OCO3)c2nc3ccccc3nc12 | i | 13µM | i | i | i | 11.6µM
CCc1c(C)nc2cc(-c3ccccc3)[nH]n2c1=O | nt | 12µM | i | i | i | 8.2µM
CCSc1ccc([C@@H]2[C@@H]3C(=O)N(C)C(=O)[C@@H]3[C@]3(C(=O)OC)CCCCN23)cc1 | i | ? | i | i | ? | 16µM
Cc1ccc(C(=O)N2CCN(c3ncnc4c(C)csc34)CC2)cc1 | i | 16µM | i | i | ? | ?
O=C(Nc1ccc(Cl)cc1Cl)c1ccc2c(=O)n3c(nc2c1)CCC3 | i | 16.4µM | i | i | i | ?
Cn1nc(-c2ccccc2)nc1-c1ccccc1 | i | i | i | i | i | ?
CSc1ncc(CN2CCc3c([nH]c4ccccc34)C2c2cccc(C)n2)cn1 (stereo not given) | nt | 26µM | i | i | i | ?
CCN(C(=O)c1cc2c(=O)oc3ccccc3c2s1)c1cccc(C(F)(F)F)c1 | i | i | i | i | nt | i
CCOC(=O)c1c(-c2ccco2)csc1N | i | i | i | i | i | i
Cc1cc(F)ccc1NC(=O)CCSc1nc(-c2ccco2)cc(C(F)(F)F)n1 | i | i | i | i | nt | i
Cc1cccc(N2CCN(C(=O)COc3ccc4c(C)cc(=O)oc4c3C)CC2)c1C | i | 14.6µM | ? | i | ? | 13µM
Cc1cc(C(=O)N(Cc2nnc(-c3ccc(Cl)cc3)o2)C(C)C)c2ccccc2n1 | i | 14.6µM | ? | i | i | ?
CNC(=O)Nc1cccc(-c2ccnc(C)n2)c1 | i | i | i | i | i | i
